Screens as filed in PubChem.
Anthrax LF inh2: anthrax lethal factor protease inhibition; P15917; multiplex microsphere protease cleavage assay, LF; inhibition, % at 10 µM; actives 0.12% (n = 360,000); also: plate controls were buffer without enzyme for full effect and enzyme alone for no effect
Target sequence (P15917 whole entry, looked up): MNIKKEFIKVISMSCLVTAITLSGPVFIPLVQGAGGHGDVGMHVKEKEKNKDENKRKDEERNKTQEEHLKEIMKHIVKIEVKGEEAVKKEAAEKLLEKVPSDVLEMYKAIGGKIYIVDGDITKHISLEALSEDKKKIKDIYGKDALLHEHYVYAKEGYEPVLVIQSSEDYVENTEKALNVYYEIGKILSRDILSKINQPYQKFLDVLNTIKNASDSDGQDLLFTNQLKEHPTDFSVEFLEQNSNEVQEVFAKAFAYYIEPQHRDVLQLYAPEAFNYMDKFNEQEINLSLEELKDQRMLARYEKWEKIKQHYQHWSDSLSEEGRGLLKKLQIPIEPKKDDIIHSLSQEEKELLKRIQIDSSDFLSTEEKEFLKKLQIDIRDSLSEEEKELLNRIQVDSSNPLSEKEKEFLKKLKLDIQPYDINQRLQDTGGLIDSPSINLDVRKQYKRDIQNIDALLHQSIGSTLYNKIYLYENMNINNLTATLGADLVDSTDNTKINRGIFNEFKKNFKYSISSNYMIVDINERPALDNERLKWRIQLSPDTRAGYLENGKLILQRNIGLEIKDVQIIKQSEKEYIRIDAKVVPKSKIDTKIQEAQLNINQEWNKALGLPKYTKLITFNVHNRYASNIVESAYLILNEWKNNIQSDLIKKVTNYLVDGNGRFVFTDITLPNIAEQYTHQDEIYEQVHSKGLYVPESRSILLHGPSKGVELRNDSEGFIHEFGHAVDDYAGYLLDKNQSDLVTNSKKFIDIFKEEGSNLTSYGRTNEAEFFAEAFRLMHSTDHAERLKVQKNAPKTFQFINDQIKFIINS
BJeLR viability: kills HRASV12-expressing BJeLR cells; inhibition, % (test concentration not listed); AID 1554; BJeLR (HRASV12) viability, CellTiter-Glo ATP luminescence, 48 h; actives 0.17% (n = 300,000); in the data active = inhibition above about 50%; inconclusive = no clear call, values can overlap the other calls
BoNT-F LC inh: blocks Botulinum neurotoxin F light chain protease; actives 0.22% (n = 360,000); Multiplex microsphere protease cleavage assay, flow cytometry; inhibition, % at 10 µM; AID 588497; in the data active = inhibition above about 35%, passing the limit was not always enough; inconclusive = no clear call, values can overlap the other calls; also: plate controls were buffer without enzyme for full effect and enzyme alone for no effect
Autofluor counter: flagged as autofluorescent in microsphere protease counterscreen; fluorescence intensity (test concentration not listed); compound autofluorescence counterscreen, microsphere flow cytometry; hits give high values; AID 624483; actives 3.1% (n = 360,000); in the data active = fluorescence intensity above about 16000; inconclusive = no clear call, values can overlap the other calls
BoNT-A LC inh2: BoNT A light chain protease inhibition; multiplex microsphere protease substrate cleavage, flow cytometry; inhibition, % at 10 µM; actives 0.17% (n = 360,000); AID 588499; also: plate controls were buffer without enzyme for full effect and enzyme alone for no effect
SARS 3CLpro inh: SARS-CoV 3CLpro protease inhibition. actives 0.14% (n = 290,000). P0C6X7. recombinant SARS-CoV 3CLpro, quenched FRET peptide cleavage. inhibition, % at 6 µM; in the data active = inhibition above about 12%
The depositor's hits bear a star; u = inconclusive; x = no result given. Compounds with a hit are over-represented: about 3.6% of the library has one in this group of screens. Rule as the data show it, unless noted: active = inhibition above about 30%; inconclusive = no clear call, values can overlap the other calls; inactive = below that.

SMILES	Anthrax LF inh2	BJeLR viability	BoNT-F LC inh	Autofluor counter	BoNT-A LC inh2	SARS 3CLpro inh
CC(=Nc1ccc2c(c1)CCC2)c1c(O)n(C2CCCCC2)c(=O)[nH]c1=O	-4	10	3	15927	1	-13
COc1ccccc1NC(=O)CSc1nc(C)c2c(c1C#N)CCCC2	-1	5	-2	23495*	-2	5
COCC(=O)Nc1ccccc1C(=O)Nc1ccc(OC)cc1	-2	15	2	22328*	1	4
O=C(C1CCC(=O)N1Cc1ccccc1Cl)N1CCN(c2ccc(F)cc2)CC1 (configuration not stated)	4	3	-2	2793	0	-1
NC(=O)CN1C(=O)NC2(CCOc3ccccc32)C1=O (configuration not stated)	-3	-9	-23	3135	-4	2
Cc1ccccc1OCCN=Cc1c(O)n(C)c(=O)n(C)c1=O	1	4	3	22922*	2	-8
O=C(CCc1nc2ccccc2s1)OCc1ccccc1F	-2	-4	-17	1918	-1	6
Cc1cc(Cl)ccc1OCC(=O)N/N=C/c1ccncc1	-2	1	-15	3829	-2	-6
COc1ccc(S(=O)(=O)Nc2cccc(Cl)c2)cc1OC	1	4	-4	20245*	-2	7
COc1cccc(N2C(=O)C(CC(=O)Nc3ccccc3)N(C3CCCCC3)C2=O)c1 (configuration not stated)	-4	-6	6	19391*	3	1
CCOC(=O)c1cnc2c(cnn2C)c1NCCC(O)C(F)(F)F (configuration not stated)	-2	7	4	21233*	3	1
COCCCNC(=S)NCCNc1nc2c(C)c(C)ccc2cc1C#N	-1	x	0	4217	3	2
COc1ccc2c(c1OC)C(=O)OC2CC(=O)c1ccc2c(c1)OCO2 (configuration not stated)	2	5	2	16170*	u	1
NC(=S)c1cn(C2OC(CO)C(O)C2O)c2ncnc(N)c12 (configuration not stated)	6	62*	-6	3505	0	0
Cc1cc(C)nc(NS(=O)(=O)c2ccc(Br)s2)c1	1	11	-4	5735	1	-1
Cc1cc(C(=O)COC(=O)C2=NNC(=O)CC2)c(C)n1-c1cccc(C(F)(F)F)c1	-11	-1	5	17667*	6	3
Cn1c(SCn2nnc3ccccc3c2=O)nc2ccccc2c1=O	x	-8	x	x	x	5
CCCC(=O)C1=C(O)C(C(=O)OC)C(C)(C)CC1=Nc1ccc(C)cc1 (configuration not stated)	-3	9	-10	3386	0	5
Cc1ccc2nc(SCCC#N)nc(C)c2c1	1	8	13	4543	1	0
COCc1cc(C)nc(Nc2ccccc2C)c1C#N	0	3	2	20149*	u	1
COc1ccc(N2CCN(CCCNC(=O)C3(S(=O)(=O)c4ccc(Cl)cc4)CC3)CC2)cc1	-7	-4	-16	26083*	u	1
C=CCN(C(=O)Nc1ccc(F)cc1)C1CC(=O)N(c2ccc(OC)cc2)C1=O (configuration not stated)	-6	x	3	21431*	4	4
O=C(CCCCCn1c(SCC(=O)c2ccccc2)nc2ccccc2c1=O)NCc1ccco1	-3	-2	-1	16253*	0	5
COc1ccc(C(=O)NC(=C(Cl)Cl)S(=O)(=O)c2ccc(C)cc2)cc1	1	-4	3	5744	1	9
Cc1ccc(C(=O)n2cnnc2N)cc1	0	-1	-6	21599*	u	-5
SMILES	Anthrax LF inh2	BJeLR viability	BoNT-F LC inh	Autofluor counter	BoNT-A LC inh2	SARS 3CLpro inh
O=C(C1CCCN(Cc2ccc(Br)cc2)C1)N1CCCCC1 (configuration not stated)	-18	-5	-6	3889	-3	-2
CCOC(=O)c1cccnc1SCC(=O)NCc1ccccc1	-2	8	1	19817*	1	-3
Cc1cccc(-n2nnnc2SCC(=O)c2cc(C)n(CC3CCCO3)c2C)c1 (configuration not stated)	-7	2	-35	4434	0	-4
CCCN1C(=O)/C(=C/c2ccc(N3CCCC3)c(C)c2)NC1=S	9	7	14	18761*	11	5
Cc1cccc(Cl)c1OCCCn1ccnc1	-11	-6	u	4067	-3	-5
Cc1ccccc1-c1nc(CN2CCC(C(=O)NCCN3CCOCC3)CC2)c(C)o1	-1	1	-2	6942	-1	0
CC1CCCCN1S(=O)(=O)c1ccc(NC(=O)c2ccco2)cc1 (configuration not stated)	-1	-1	-3	20490*	u	-5
CN(Cc1ccccc1)C(=O)c1ccccc1Br	0	18	-6	2160	0	-1
CCOC(=O)CNC(=O)Cn1cnc2c(nnn2-c2cccc(Cl)c2)c1=O	2	-7	-3	23372*	-2	2
COc1ccc(NC(=O)C(CC(=O)O)Cc2ccccc2)cc1 (configuration not stated)	4	3	3	22396*	2	0
CCCC1(C)NC(=O)c2ccccc2O1 (configuration not stated)	3	-12	-2	3975	-1	-2
COC(=O)c1ccccc1NC(=O)CSc1nc(O)cc(=O)n1C1CCCC1	-2	10	-9	3605	-1	2
COc1ncnc2c1ncn2CCCN[C@H](C)c1cccc2ccccc12	10	x	3	3915	0	x
CCNC(=O)C1CCCN(C(=O)c2cc(OC)c(OC)c(OC)c2)CC1 (configuration not stated)	-1	x	-4	2974	-1	x
Cc1ccc(/C(N)=N/OC(=O)Cc2cccs2)cc1	-2	-9	-2	23460*	-1	-2
COC(=O)CNC(=O)COc1ccccc1	2	-6	1	2518	0	-4
CN1N=C2c3ccccc3CCCC2C1c1ccc(F)cc1 (configuration not stated)	6	5	u	3723	u	-5
CCc1ccccc1N1CC(C(=O)N2Cc3ccccc3CC2C(N)=O)CC1=O (configuration not stated)	-2	x	6	8460	2	x
COC(=O)c1ccc2c(c1)C(C)(C)C(/C=C/c1ccc(O)cc1)=[N+]2C	-2	29	-18	10719	4	5
CCCS(=O)(=O)c1nc(S(=O)(=O)c2ccc(C)cc2)c(N2CCC(C(N)=O)CC2)s1	6	-4	7	3929	2	2
CC1CCCC(C(=O)O)N1C(=O)CCSC(=O)c1ccccc1 (configuration not stated)	-3	-4	3	22094*	2	3
CC1CCCN(C(=O)CSc2nc3ncccc3[nH]2)C1 (configuration not stated)	-2	x	3	3157	1	2
O=C(CNCC1CCCO1)Nc1ccccc1N1CCOCC1 (configuration not stated)	0	-3	1	22897*	1	2
